Laboratory results from PubChem BioAssay (NCATS).
For part of these data: Potency and affinity values are given separately. The source made the active and inactive calls. A call without a number means that no potency is given here. Calls follow the shape of the full dose curve.

Tests used:
[1] = Ebola virus entry assay, blue channel fluorescence
[2] = Ebola virus entry assay, green fluorescence channel
[3] = Ebola virus entry assay, ratio channel readout

Compound | outcome [1] | outcome [2] | outcome [3] | AC50 [1] | AC50 [3]
CCC[C@@H]1C[C@@H](C(=O)N[C@@H]([C@H]2O[C@H](SC)[C@H](O)[C@@H](O)[C@H]2O)[C@H](C)Cl)N(C)C1 | inactive | inactive | inactive |  | 
C[N+](C)(C)CC(O)CC(=O)[O-] (centres undefined) | inactive | inactive | inactive |  | 
S=c1nc[nH]c2nc[nH]c12 | inactive | inactive | inactive |  | 
Nc1nc2ccc(OC(F)(F)F)cc2s1 | inactive | inactive | inactive |  | 
NS(=O)(=O)c1cc(Cl)c(Cl)c(S(N)(=O)=O)c1 | inactive | inactive | inactive |  | 
CC(C)(C)NC[C@H](O)COc1ccccc1C1CCCC1 |  | inactive |  | 4.47 µM (active) | 3.55 µM (active)
COc1cccc2c1C(=O)c1c(O)c3c(c(O)c1C2=O)C[C@@](O)(C(=O)CO)C[C@@H]3O[C@H]1C[C@H](N)[C@@H](O)[C@H](C)O1 |  | inactive | inactive | 7.94 µM (active) | 
CC[C@H]1OC(=O)[C@H](C)C(=O)[C@H](C)[C@@H](O[C@@H]2O[C@H](C)C[C@H](N(C)C)[C@H]2O)[C@](C)(OC)C[C@@H](C)C(=O)[C@H](C)[C@H]2N(CCCCn3cnc(-c4cccnc4)c3)C(=O)O[C@]12C | inactive | inactive | inactive |  | 
O=C(OC1C[C@@H]2CC3C[C@H](C1)N2CC3=O)c1c[nH]c2ccccc12 (some centres undefined) | inactive | inactive | inactive |  | 
CN1[C@@H]2CC[C@H]1CC(OC(c1ccccc1)c1ccccc1)C2 (some centres undefined) |  | inactive |  | 5.01 µM (active) | 3.55 µM (active)
CCOC(=O)[C@H](CCc1ccccc1)N[C@H]1CCCN2CCC[C@@H](C(=O)O)N2C1=O | inactive | inactive | inactive |  | 
CCCCC(=O)N(Cc1ccc(-c2ccccc2-c2nn[nH]n2)cc1)[C@@H](C(=O)O)C(C)C | inactive | inactive | inactive |  | 
Cc1c(N)nc([C@H](CC(N)=O)NC[C@H](N)C(N)=O)nc1C(=O)N[C@H](C(=O)N[C@H](C)[C@@H](O)[C@H](C)C(=O)N[C@H](C(=O)NCCc1nc(-c2nc(C(=O)NCCCCN=C(N)N)cs2)cs1)[C@@H](C)O)[C@@H](O[C@@H]1O[C@@H](CO)[C@@H](O)[C@H](O)[C@@H]1O[C@H]1O[C@H](CO)[C@@H](O)[C@H](OC(N)=O)[C@@H]1O)c1cnc[nH]1 | inactive | inactive | inactive |  | 
CCCCCCCCCCCCCCCC(=O)OCCC1CCN(CCCN2c3ccccc3Sc3ccc(S(=O)(=O)N(C)C)cc32)CC1 | inactive | inactive | inactive |  | 
CN1[C@@H]2CCC[C@@H]1CC(NC(=O)c1nn(C)c3ccccc13)C2 (some centres undefined) | inactive | inactive | inactive |  | 
CC(C)c1nc(N(C)S(C)(=O)=O)nc(-c2ccc(F)cc2)c1/C=C/C(O)CC(O)CC(=O)O (centres undefined) | inactive | inactive | inactive |  | 
CNCCC=C1c2ccccc2CCc2ccccc21 |  | inactive |  | 8.91 µM (active) | 7.95 µM (active)
CO/N=C(/C(=O)N[C@@H]1C(=O)N2C(C(=O)O)=C(COC(N)=O)CS[C@H]12)c1ccco1 | inactive | inactive | inactive |  | 
COc1cc([C@@H]2c3cc4c(cc3C(O[C@@H]3O[C@@H]5CO[C@@H](C)O[C@H]5[C@H](O)[C@H]3O)C3COC(=O)[C@@H]32)OCO4)cc(OC)c1OP(=O)(O)O (some centres undefined) |  | inactive |  | 7.08 µM (active) | 7.08 µM (active)
CCN(CC)CC#CCOC(=O)C(O)(c1ccccc1)C1CCCCC1 (centres undefined) | inactive | inactive | inactive |  | 
CO/N=C(\C(=O)N[C@@H]1C(=O)N2C(C(=O)O)=C(C[N+]3(C)CCCC3)CS[C@H]12)c1csc(N)n1 | inactive | inactive | inactive |  | 
CC(C)NCC(O)c1ccc(NS(C)(=O)=O)cc1 (centres undefined) | inactive | inactive | inactive |  | 
CC(=O)NC[C@H]1CN(c2ccc(N3CCOCC3)c(F)c2)C(=O)O1 | inactive | inactive | inactive |  | 
CO[C@H]1C[C@@H]2CC[C@@H](C)[C@@](O)(O2)C(=O)C(=O)N2CCCC[C@@H]2C(=O)O[C@H]([C@H](C)C[C@@H]2CC[C@H](OCCO)[C@H](OC)C2)CC(=O)[C@H](C)C=C(C)[C@@H](O)[C@@H](OC)C(=O)[C@H](C)C[C@H](C)C=CC=CC=C1C | inactive | inactive | inactive |  | 
CC=CC1=C(C(=O)O)N2C(=O)[C@H](NC(=O)[C@H](N)c3ccc(O)cc3)[C@@H]2SC1 | inactive | inactive | inactive |  | 
CN1CCN(CCC=C2c3ccccc3Sc3ccc(S(=O)(=O)N(C)C)cc32)CC1 |  | inactive |  | 4.47 µM (active) | 4.47 µM (active)
CC(=O)O[C@H]1C(=O)[C@@]2(C)[C@H]([C@H](OC(=O)c3ccccc3)[C@]3(O)C[C@H](OC(=O)[C@H](O)[C@@H](NC(=O)c4ccccc4)c4ccccc4)C(C)=C1C3(C)C)[C@]1(OC(C)=O)CO[C@@H]1C[C@@H]2O | inactive | inactive | inactive |  | 
Nc1nc(Cl)nc2c1ncn2[C@H]1C[C@H](O)[C@@H](CO)O1 | inactive | inactive | inactive |  | 
